{"source": "PubChem BioAssay AID624256", "about": "(NMMLSC, 2012)", "note": "In all, about 360,000 compounds went through this assay and about 3,700 (1%) were called active. Roughly 2% stayed inconclusive and do not appear here.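 Rule for the calls: active = normalized GFP-positive differentiation at or above the plate's own cutoff, the solvent-only control mean plus 3 SD; inconclusive = no clear call, values can overlap the other calls; inactive = the rest.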 For the sample, actives were picked, then their nearest neighbours and some compounds at random."}
{"assay": "HoxA9-arrested leukemia cell differentiation promoters – flow cytometry, MLPCN library, primary screen (AID 624256);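 for GFP+ MAC1+ double positive: cells exposed to compound for four days before flow analysis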;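 for normalized GFP-positive differentiation: cells exposed to compound for four days before flow analysis; 0% = DMSO wells and 100% = fulvestrant positive control at 5 µM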", "conditions": "ER-HoxA9 myeloid progenitors, lysozyme-GFP differentiation, at 10 µM; GFP+ MAC1+ double positive: measured here: differentiation confirmed by MAC1 staining, stronger effect = higher value; normalized GFP-positive differentiation: stronger effect = higher value", "units": {"GFP+ MAC1+ double positive": "%"}}
{"smiles": "CC1=C(C(=O)N(C(C)C)C(C)C)CC(CC(=O)NCCCCc2ccccc2)C(=O)N1CCC1=CCCCC1", "note": "(stereo not drawn)", "GFP+ MAC1+ double positive": 1, "outcome": "inactive"}
{"smiles": "COC(=O)C1=CN(c2c(C)cc(C)cc2C)C(N)=C(C#N)C1c1cccc(F)c1", "note": "(stereo not drawn)", "GFP+ MAC1+ double positive": 1.5, "outcome": "inactive"}
{"smiles": "O=C(CC[C@H]1O[C@@H](n2ccc(=O)[nH]c2=O)[C@H](O)[C@@H]1O)N[C@H](Cc1ccccc1)C(=O)NCCCN1CCCC1=O", "GFP+ MAC1+ double positive": 0.7, "outcome": "inactive"}
{"smiles": "CCCCc1nc2ccc(F)cc2cc1C", "GFP+ MAC1+ double positive": 0.5, "outcome": "inactive"}
{"smiles": "CCC(c1nnnn1-c1ccc2c(c1)OCCO2)N1CCN(c2ccc(C(F)(F)F)cn2)CC1", "note": "(stereo not drawn)", "GFP+ MAC1+ double positive": 0.4, "outcome": "inactive"}
{"smiles": "Cc1cc(O)ccc1-c1cc(C(=O)NCc2cc(C(F)(F)F)cc(C(F)(F)F)c2)[nH]n1", "GFP+ MAC1+ double positive": 0.4, "outcome": "inactive"}
{"smiles": "COc1ccc(CNC(=O)c2nnn(CC(=O)Nc3cc(C)cc(C)c3)c2N)cc1", "GFP+ MAC1+ double positive": 0.5, "outcome": "inactive"}
{"smiles": "Cc1sc2ccccc2c1CNC[C@H]1O[C@@H](n2ccc(=O)[nH]c2=O)[C@H](O)[C@@H]1O", "GFP+ MAC1+ double positive": 1.3, "outcome": "inactive"}
{"smiles": "Cc1ccc(C(=O)Cn2cccn2)cc1", "GFP+ MAC1+ double positive": 0.3, "outcome": "inactive"}
{"smiles": "O=C(Cc1csc(Nc2nc(=S)[nH]c3ccccc23)n1)NCCCN1CCN(c2cccc(Cl)c2)CC1", "GFP+ MAC1+ double positive": 1, "outcome": "inactive"}
{"smiles": "O=C(NCc1ccccc1Cl)C1CCCN1S(=O)(=O)c1ccc(F)cc1", "note": "(stereo not drawn)", "GFP+ MAC1+ double positive": 0.6, "outcome": "inactive"}
{"smiles": "COc1ccccc1N(CC(=O)Nc1ccccc1C(=O)N1CCCC1)S(C)(=O)=O", "GFP+ MAC1+ double positive": 0.3, "outcome": "inactive"}
{"smiles": "CC(=O)Nc1cc(-c2ccccc2N(C)C)cn2c(-c3ccc(F)c(Cl)c3)cnc12", "GFP+ MAC1+ double positive": 1, "outcome": "inactive"}
{"smiles": "COc1ccc(NC(=O)Nc2ccc3c(c2)C(=O)N([C@H](C)CO)C[C@H](C)[C@@H](CN(C)C(=O)Nc2ccc4c(c2)OCO4)O3)cc1", "GFP+ MAC1+ double positive": 2.5, "outcome": "inactive"}
{"smiles": "Cc1cc2nc3c(=O)n(Cc4ccccc4)c(=O)[nH]c3nc2cc1N", "GFP+ MAC1+ double positive": 5, "normalized GFP-positive differentiation": "282% (active)"}
{"smiles": "COc1ccccc1CNC(=O)C1CCN(c2nc3ccccc3o2)CC1", "GFP+ MAC1+ double positive": 4.6, "normalized GFP-positive differentiation": "9.06% (active)"}
{"smiles": "Cc1cccc(-n2c(SCC(=O)Nc3cccc(S(=O)(=O)NC4=NCCCCC4)c3)nc3ccccc3c2=O)c1C", "GFP+ MAC1+ double positive": 2.9, "normalized GFP-positive differentiation": "30% (active)"}
{"smiles": "CCCNC(=O)C[C@@H]1CC[C@@H]2[C@H](COC[C@H](O)CN2C(=O)c2cc(Cl)cc(Cl)c2)O1", "GFP+ MAC1+ double positive": 0.9, "outcome": "inactive"}
{"smiles": "Cc1cccn2c(=O)c(/C=C3\\SC(=S)N(CC(C)C)C3=O)c(NCCCOC(C)C)nc12", "GFP+ MAC1+ double positive": 6, "normalized GFP-positive differentiation": "235% (active)"}
{"smiles": "CCOc1ccc(-c2noc(CCC(=O)NC3CCCC3)n2)cc1OC", "GFP+ MAC1+ double positive": 0.3, "outcome": "inactive"}
{"smiles": "O=C(Nc1ccc(S(=O)(=O)NCC2CCCO2)cc1)c1ccc(F)cc1", "note": "(stereo not drawn)", "GFP+ MAC1+ double positive": 0.4, "outcome": "inactive"}
{"smiles": "Cc1cc(C)cc(NC(=O)CCN2C(=O)c3ccccc3C2=O)c1", "GFP+ MAC1+ double positive": 0.5, "outcome": "inactive"}
{"smiles": "CCc1nc2c(OCc3ccccc3)cccn2c1N(C)C(=O)c1ccco1", "GFP+ MAC1+ double positive": 1.6, "outcome": "inactive"}
{"smiles": "COC(=O)CCCCC1=CCC2C(=O)C=C(O)C2C1", "note": "(stereo not drawn)", "GFP+ MAC1+ double positive": 1.6, "outcome": "inactive"}
